Reference: paper PMC10163288
The list is a sample of the results. No count for the full screen is at hand.

B1: il2ra_site1_1z92_normal_mot_c9a8daa1dfea21d1414aecde54be4f54_0001_1_af2_000000024_0001_32_46_H_._0e4f66a3c4b070984708d3e1d5382b02_0001_1_af2_0001_0000100008_000 … (protein)
chain: NVAERLFEQAEELGVPPRAVVLALVSAVHAEDPRLREEAEELLERVRRGELPPEEAVRLLAELLE
B2: il2ra_site1_3nfp_sap_9_mot_HHH_b1_03716_af2_000000235_0001_20_37_H_._HHH_b1_05438_0001_0000400011_0000001_0_0001_af2pred_0001_af2pred_1 (protein)
chain: SSSSTELKELLKIVQRLFEEFNLSEEQAQELLQLAEELAKEGVSLEEIEELLRELAERLSSSSSS
B3: il2ra_site2_3nfp_sap_18_mot_11405e7faed88c9d08fdae67291e590b_0001_1_000000110_0001_14_30_H_._HHH_b2_00163_af2_0001_0000300012_0000001_0_0001 (protein)
chain: SSSSDKHERYLRAALELIERAIREGDHEIARRMLETVKSAAEDNNDEEIEELVEELEELLRSSSS
B4: il2ra_site2_2erj_normal_mot_HHH_b1_03609_af2_000000077_0001_42_55_H_._HHH_b2_01692_0001_0000500006_0000001_0 (protein)
chain: SSSSSEVEEEVREILEEAKHIEDPEEREKVLSKAAELAFENNDFEAWSLVSEVFRELAESSSSSS
B5: il2ra_site2_2erj_normal_mot_6bd1339e93f6fdda22195c76da45ec5d_0001_000000136_0001_37_51_H_._HHH_b2_06260_0001_0000100003_0000001_0_af2pred_0001_af2pred (protein)
chain: SSSSSEDEERVEELLEQAEEAAKRDPEKALHLLFEAMEIALKSDNEELLKLVLEVSHRIAESSSS
B6: il2ra_site2_2erj_normal_mot_HHH_b1_05749_af2_000000010_0001_23_39_H_._HHH_b1_07967_0001_0001100051_0000001_1 (protein)
chain: SSSSDWLEELYRLAVELLRLSSRRDEEEFERVYREIERLVEEFNNESAREILEHIRRLFEGSSSS
B7: il2ra_site1_2b5i_normal_mot_2cbe48e66a1f39b3fed734b245ab0a04_0001_000000015_0001_17_31_H_._HHH_b2_00019_0001_0000500012_0000001_0_af2pred_dldesign_0_af2pred (protein)
chain: SSSSSSDAEAEVERLLEEARKVNPEEAEKLLFKALVVAWAAKDPALVARVEAEAKRLLSSSSSSS
B8: il2ra_site2_3nfp_sap_25_mot_HHH_b2_07498_000000293_0001_1_14_H_._HHH_b1_01574_0001_0000100004_0000001_0_0001_af2pred_0001_1_af2pred_swapped (protein)
chain: SSSSSDEELLEEAKRLLEEGNLEEAFRVLAEAASEAIELGDEELAHEIAALAIEVAEKLGSSSSS
B9: il2ra_site1_1z92_sap_9_mot_HHH_b1_04604_af2_000000029_0001_42_56_H_._3020bb65e3c0c4c1750efda2a61ed53f_0001_1_af2_0001_0000300015_0000001_0_0001 (protein)
chain: SEEYLEEQLRRKLELGNIEDAARALFKFIAAAAGDPEQAEEFLEELLKRAGVPPEVIEKILEEAK
B10: il2ra_site1_2b5i_normal_mot_HHH_b2_00231_000000175_0001_20_36_H_._HHH_b2_07547_0001_0000100002_0000001_0_af2pred_0001_af2pred (protein)
chain: SSSSDVWELYLRASRLFLRGNPEEAERLLEEAIELAERLGDPEIAKQLEEMLRHVRRSLSSSSSS
B11: il2ra_site2_3nfp_sap_20_mot_ce0e691d864d74cc0dee145e42b7b696_0001_1_af2_000000051_0001_34_49_H_._HHH_b1_03816_af2_0001_0000500031_0000001_0_0001 (protein)
chain: SSSSSDEEKLEEARELYEEGNPEEARKILLHLVSEAEEKGDRELLFRIMALANEVAAALISSSSS
B12: il2ra_site2_3nfp_normal_mot_HHH_b1_05918_af2_000000127_0001_23_40_H_._HHH_b1_07797_0001_0000400047_0000001_0 (protein)
chain: SSSSSEAEEYLRAALLLAELALREGDEENARRSLELAIQLAEHKGNPELLEELEELLEEINSSSS
B13: il2ra_site1_3nfp_sap_8_mot_119b7766384adbe86006a62bce89dba1_0001_af2_000000092_0001_18_32_H_._HHH_b2_02632_0001_0000300007_0000001_0_0001 (protein)
chain: SSSSDARELLFEAAEILDELAERGDHEELKRFAEEVIEELEELGNRQAARMIRWLVERALSSSSS
B14: il2ra_site2_3nfp_sap_22_mot_HHH_b2_08245_000000023_0001_41_55_H_._HHH_b2_07283_0001_0000300027_0000001_0_0001 (protein)
chain: SSSSDVEERIEELLKEIEELLEKGDPEEAERLLLEVALLAWETGDFEAFAAVTRLLERVQSSSSS
B15: il2ra_site1_2b5i_sap_18_mot_89dc1dc23437faef961419e82e151d9c_0001_af2_000000202_0001_15_32_H_._9f08b0091ee0dae2b2d48aa630d4ec63_0001_1_0001_0000400022_0000001_0 … (protein)
chain: SSSSSIEELLEAMLELAEELIENGNPEEARAILLLARRAARAHGNPEYVKELERLLRELLSSSSS
B16: il2ra_site2_3nfp_normal_mot_HHH_b1_05158_000000192_0001_1_17_H_._HHH_b1_05195_0001_0000600013_0000001_0_af2pred_0001_af2pred (protein)
chain: SSSSSSDSELTFLLILLEALLEEVDDPEIRELLEEALEELREKKDPEIARKVLKEASEYLSSSSS
B17: il2ra_site2_3nfp_sap_26_mot_HHH_b1_00015_000000185_0001_19_35_H_._HHH_b2_06138_0001_0000600047_0000001_0_0001_af2pred_0001_af2pred (protein)
chain: SSSSSSDEEEEVEKLLEEAKHIEDEFELYAVLADAARIAFELKDEELRRLVKEVRHELSSSSSSS
B18: il2ra_site1_1z92_normal_mot_HHH_b1_08597_af2_000000202_0001_42_56_H_._6e12af4a48b4634929ba45889b8be782_0001_0001_0000600034_0000001_0 (protein)
chain: NVEWAIENLERLARLQGNPEVERVLRRVLELLKKNEEEAEEFLEELVRELGDKLLRLLLRMLKTA
B19: il2ra_site1_1z92_sap_14_mot_1581cc1c700002558836ca695aafbf97_0001_1_af2_000000099_0001_17_32_H_._d5167a162c519d043ddc16d89768c28c_0001_1_0001_0000100008_0000001 … (protein)
chain: SLEEEIERALKEAGVPPEEIEAIKRDIRRTQEFGIPPRSIALAVLRALKSHDEELAERVEELLRK

Target: il2ra, P01589
Sequence (P01589 whole entry): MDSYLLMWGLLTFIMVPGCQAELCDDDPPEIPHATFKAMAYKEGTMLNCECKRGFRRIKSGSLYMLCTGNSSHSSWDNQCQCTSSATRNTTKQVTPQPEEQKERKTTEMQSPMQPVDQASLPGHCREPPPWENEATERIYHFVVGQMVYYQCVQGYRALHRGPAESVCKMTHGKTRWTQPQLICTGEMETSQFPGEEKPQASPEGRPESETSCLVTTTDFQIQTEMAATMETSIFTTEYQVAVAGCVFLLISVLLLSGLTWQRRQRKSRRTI
Assay: yeast display titration

Apparent Kd, inactive:
B1 no binding seen, B2 no binding seen, B3 no binding seen, B4 no binding seen, B5 no binding seen, B6 no binding seen, B7 no binding seen, B8 no binding seen, B9 no binding seen, B10 no binding seen, B11 no binding seen, B12 no binding seen, B13 no binding seen, B14 no binding seen, B15 no binding seen, B16 no binding seen, B17 no binding seen, B18 > 311 nM, B19 no binding seen
